Most compounds without a hit are left out; they make up all but 9% or so of the library.
IMPase inh – cell-permeable inhibitors of inositol monophosphatase (IMPase); 120,000 tested, under 10 active; CHO-M1 cells, IP1 accumulation, HTRF TR-FRET ratio; inhibition (IP1 accumulation), % at 46.1 µM; P97697; active = well fitted curve in the direction sought with a large enough effect in the signal ratio, not every such curve was filed as active; inconclusive = small, poorly fitted or top-dose-only effect, or a change in a side signal; inactive = no such curve, though single readings can be large or run the other way; the % refers to the signal ratio;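 note: cells stimulated with carbachol in lithium chloride buffer; plate controls were DMSO basal wells for no effect and reference inhibitor wells for full effect; higher means more IMPase inhibition seen as more IP1 and lower FRET ratio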
Target sequence (P97697 whole entry, looked up): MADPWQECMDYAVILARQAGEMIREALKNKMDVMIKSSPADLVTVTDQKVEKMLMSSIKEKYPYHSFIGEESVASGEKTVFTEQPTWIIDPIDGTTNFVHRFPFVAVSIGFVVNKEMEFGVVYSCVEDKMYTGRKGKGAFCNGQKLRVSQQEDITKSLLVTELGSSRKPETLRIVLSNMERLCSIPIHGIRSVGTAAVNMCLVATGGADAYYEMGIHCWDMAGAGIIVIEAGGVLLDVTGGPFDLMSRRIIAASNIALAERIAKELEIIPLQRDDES
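The IP-One HTRF competitive assay in carbachol-stimulated CHO-M1 cells quantifies cellular IP1. Compounds spanned up to 46 uM final, and activity is expressed as AC50 from concentration-response fits of the ratio and donor data.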
ALDH1A1 block – ALDH1A1 (human) enzyme inhibition. P00352. Purified ALDH1A1, NADH fluorescence, propionaldehyde substrate. Potency, µM (top dose mostly 75.3 µM), for the others: at the highest dose activity, negative = inhibition, most hits filed as inhibitors. hit rate 7.3% among 220,000. AID 1030;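 note: potency is the fitted concentration of half-maximal effect; plate controls were no enzyme wells and a reference inhibitor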
HPGD block – inhibitors of human 15-hydroxyprostaglandin dehydrogenase (HPGD). AID 894. purified HPGD, NADH fluorescence kinetic, PGE2 substrate. Potency, µM, inactives show at the highest dose activity change, negative = inhibition, most hits filed as inhibitors. hit rate 4.3% among 150,000. P15428; note: potency is the fitted concentration of half-maximal effect
Target sequence (P15428 whole entry, looked up): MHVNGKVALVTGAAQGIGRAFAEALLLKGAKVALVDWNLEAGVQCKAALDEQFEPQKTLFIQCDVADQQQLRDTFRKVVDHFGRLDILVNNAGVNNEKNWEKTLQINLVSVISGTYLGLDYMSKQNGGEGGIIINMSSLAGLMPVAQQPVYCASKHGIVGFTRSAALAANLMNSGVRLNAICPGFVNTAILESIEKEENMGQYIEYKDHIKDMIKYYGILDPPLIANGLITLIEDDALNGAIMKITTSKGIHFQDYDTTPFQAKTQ
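20 nM HPGD preincubated 15 min at room temperature with compound in 50 mM Tris-HCl pH 8, 0.01% Tween 20. Started with 1 mM NAD+ and 30 uM prostaglandin E2; NADH fluorescence (360/450 nm) read 5 times over 30-s intervals, last minus first.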
Active calls of the source: *; u = inconclusive; x = no result shown; [ ] = dose if it differs, or a comment. Unless noted, calls come from the whole dose curve; as a rule, active = well fitted inhibition curve with a large enough effect (not every such curve was filed as active); inconclusive = small, poorly fitted or top-dose-only effect, or another doubt; inactive = no such curve, though single readings can be large or run the other way. Unless noted, % is set by controls: 0 for no effect and ±100 for the full control effect.

SMILES | IMPase inh | ALDH1A1 block | HPGD block
CCN(CC)c1ccc(NC(=O)COc2ccccc2C#N)cc1S(=O)(=O)Nc1ccccc1OC | x | -8.9% | 3.55µM*
COC(=O)c1c(NC(=O)CSc2ncnc3[nH]ncc23)sc2c1CCC2 | x | 14.1µM* | x
Cc1cc(NC(=S)N(Cc2ccc(Br)cc2)Cc2ccc(C(=O)O)cc2)ccc1Cl | x | -7.4% | x
CC(C)(C)NC(=O)NC(=O)CN1CCN(c2ccccc2)CC1 | x | -4.1% | x
C=CCn1c(SCc2ccc(Cl)cc2)nc2cc(C(=O)N3CCC(C(N)=O)CC3)ccc2c1=O | x | -8.4% | -2.8%
O=C(CSc1ccccc1)Nc1cc(S(=O)(=O)N2CCOCC2)ccc1N1CCOCC1 | x | 0.7% | x
CC(=O)Nc1ccc(NC(=O)C(C)OC(=O)CNC(=O)c2sc3ccccc3c2Cl)cc1 (stereo unspecified) | x | 3.4% | -13.1%
CC1CCc2c(sc3nc(CN4CCN(S(=O)(=O)c5ccccc5[N+](=O)[O-])CC4)[nH]c(=O)c23)C1 (stereo unspecified) | -2.9 | 1.5% | -9.1%
CC(=O)NCCc1ccc(O)c(O)c1 | 9.3 | 28.2µM* | u
COC1=C(Nc2ccc(OC)cc2)C(=O)c2ccccc2C1=O | x | u | 15.8µM*
CC(C)CN1CCC2(CC1)CCN(C(=O)c1ccco1)CC2 | x | 11.6% | -11.6%
COc1ccc(NC(=O)CN2CCN(CC(=O)Nc3ccccc3Cl)CC2)c(OC)c1 | 3.5 | u | 0.6%
Cc1ccccc1NC(=O)CSc1nnc(-c2ccco2)c(-c2ccco2)n1 | 4.5 | 1.26µM* | 8.91µM*
Cc1cc2cc(C)c(SCC(=O)NCc3ccco3)nc2cc1C | x | -11.4% | x
CC(C)COc1ccc(C(=O)Nc2ccc(S(=O)(=O)Nc3ncccn3)cc2)cc1 | -9.6 | x | x
O=c1c(C/C=C/c2ccccc2)c(O)ccn1Cc1ccc(Cl)cc1Cl | x | 13.1% | x
COC(=O)N1CCC2(CC1)CN(c1ccccn1)C2 | x | u | -0.2%
CCc1cc(-c2n[nH]c(=S)n2Cc2ccccc2)cs1 | 8.5 | 5.62µM* | 14.1µM*
COc1cc(/C=N/n2c(SC)nnc(C(C)(C)C)c2=O)ccc1O | 2.8 | 7.5% | x
COC(=O)[C@@H]1C[C@H]1[C@@H](NC(=O)c1cnccn1)c1ccccc1 | x | 3.0% | -4.5%
O=[N+]([O-])c1ccc(Cl)c2cccnc12 | x | 17.8µM* | x
COc1ccccc1/C=C/C=N/n1c(-c2ccccc2)n[nH]c1=S | x | 28.2µM* | x
Nc1ccc(C(=O)c2cccs2)cc1 | x | -1.3% | 22.4µM*
CCOC(=O)[C@]1(C(NC(=O)OC)c2cccc(C)c2)CCCC1=O (stereo partly specified) | x | 6.7%[13.5 µM] | x
Nc1ccccc1C(=O)/C=C\c1ccc2c(c1)OCO2 | x | 4.9%[13.5 µM] | x
SMILES | IMPase inh | ALDH1A1 block | HPGD block
COc1ccc(/C(N)=N/OC(=O)Cc2ccc(OC)c(OC)c2)cc1 | -4.4 | 7.94µM* | x
CCOc1ncccc1C(=O)Nc1ccc(F)cc1 | x | 8.6% | x
CCOC(=O)Cn1c(=O)oc2cc(S(=O)(=O)NCCc3ccc(OCC)c(OCC)c3)ccc21 | 0.5 | 8.0% | -5.7%
Cc1cccn2c(=O)c(/C=C(\C#N)C(N)=O)c(N3CCN(Cc4ccc5c(c4)OCO5)CC3)nc12 | 12.7 | u | -1.0%
CN(C)C(CNC(=O)/C=C/c1cccc(Cl)c1)c1ccccc1 (stereo unspecified) | x | -4.8% | x
Oc1ccc(N=Cc2ccc(O)c(O)c2)cc1 | u | 12.6µM* | 28.2µM*
COc1cc(/C=N/NC(=O)c2cccnc2)ccc1OS(=O)(=O)c1ccc(C)cc1 | x | 3.55µM* | -19.2%
O=C(CCOc1ccccc1F)N1CCN(c2ccccc2O)CC1 | x | -5.8% | x
CC(=O)C1=C(S(=O)(=O)c2ccc(C)cc2)CS(=O)(=O)C1 | x | 1.26µM* | x
CSc1cccc(NC(=O)Cc2ccccc2[N+](=O)[O-])c1 | x | 35.5µM* | x
O=C(Cn1cnc(Cl)c1Cl)c1ccc(F)cc1 | x | -8.8% | x
CCCCCCOC(=O)CCc1c(C)nc(N)[nH]c1=O | 1.1 | 19.3% | 0.6%
CC(C)(C)NC(=O)CSc1nc2ccc(NC(=O)CSc3nnc(N)s3)cc2s1 | x | -1.8% | 31.6µM*
COc1ccc2c(c1)C(=O)N(c1ccccc1OC)C(=O)C2 | -2.1 | 17.8µM* | 8.91µM*
COc1ccc(CNC(=O)C(c2ccncc2)N(C(=O)Cc2cccs2)c2cccc(C)c2)cc1 (stereo unspecified) | 6.7 | u | -12.2%
CCCc1nnc(NC(=O)OCC)s1 | x | 0.5% | x
CCCCCOC(=O)c1ccc(OC(=O)c2cncc(Br)c2)cc1 | -0.7 | 4.1% | -17.1%
O=C(c1cc2cc([N+](=O)[O-])ccc2oc1=O)N1CCN(C2CCCCC2)CC1 | x | -3.4% | x
CC(C)C(=O)Nc1ccc(S(=O)(=O)Nc2nccc(/C=C/c3ccccc3)n2)cc1 | x | u | -9.6%
O=C1c2ccccc2C(O)N1c1cccnc1 (stereo unspecified) | 0.0 | 7.6% | -23.0%
O=C1CC(Sc2nnc(-c3ccccc3)o2)C(=O)N1c1ccccc1 (stereo unspecified) | u | 1.78µM* | 22.4µM*
O=C1C=CC(=O)c2c(O)c(Cl)c(Cl)c(O)c21 | x | 1.26µM* | u
O=C(CN1CCN(c2ncccn2)CC1)Nc1ccccc1-n1cccc1 | 10.0 | 14.1µM* | -13.6%
COc1ccc(C2C(C#N)=C(N)Nc3onc(C(C)(C)C)c32)c(OC)c1 (stereo unspecified) | x | 12.5% | -5.8%
C[n+]1ccc(CC2C(=[N+]([O-])[O-])C=Nc3ncnn32)cc1 (stereo unspecified) | x | 1.3% | x
SMILES | IMPase inh | ALDH1A1 block | HPGD block
CCOC(=O)c1ccc(NC(=S)NCCC2=CCCCC2)cc1 | 5.4 | u | 14.1µM*
CC(Sc1nc(NC(C)(C)C)nc(N(C)C)n1)C(=O)Nc1ccccc1 (stereo unspecified) | x | 6.8% | x
Cc1ccc(S(=O)(=O)N(CC(=O)O)Cc2cccc(C)c2)cc1 | x | -2.9% | 3.8%
OCc1ccnc2c(O)cccc12 | 8.8 | -3.6% | -8.8%
S=C(Nc1ccccc1)N1CCn2cccc2C1c1cccnc1 (stereo unspecified) | -5.6 | -0.5% | -16.5%
C=CCN(CC=C)S(=O)(=O)c1ccc(NC(=S)NC(=O)/C=C/c2ccc(C)cc2)cc1 | 7.6 | -3.9% | -13.1%
COc1cc(CC(=O)NCc2ccc3c(c2)OCO3)cc(OC)c1OC | 5.6 | u | -9.1%
O=C(c1ccncc1)N1CCC2(CC1)CN(Cc1cc(C(F)(F)F)cc(C(F)(F)F)c1)C2 | x | -12.0% | -6.7%
CCOC(=O)c1c(NC(=O)CSc2ncn[nH]2)sc(C)c1C | -9.3 | 25.1µM* | -14.0%
Cc1c(C2CCN(CCc3ccccc3)CC2)noc1-c1ccc(Cl)cc1 | 0.4 | u | -3.6%
O=[N+]([O-])c1ccc2nc(CCCO)[nH]c2c1 | x | -1.7% | x
Cc1cc(C)c(S(=O)(=O)N2CCN(C(=O)N(C)C)CC2)c(C)c1 | x | 4.47µM* | x
CCN1C(=O)c2cccc3c(S(=O)(=O)Nc4nc(C)cs4)ccc1c23 | 7.6 | 3.55µM* | -21.2%
c1csc(COc2ccccc2CNC2CCCCC2)c1 | 4.1 | 9.2% | x
N#C/C(=C\c1c[nH]c2ccccc12)c1nnc2n1CCCCC2 | -2.7 | -14.2% | 12.6µM*
Cc1cccc(OCCn2c(SCC(N)=O)nc3ccccc32)c1 | 0.4 | x | x
COc1ccc(/C=N/NC(=O)c2cccc([N+](=O)[O-])c2)cc1OC(=O)c1ccc(C)cc1 | 10.6 | u | -8.6%
